Laboratory results published in PubChem BioAssay (EPA / NIEHS).
The source made the active and inactive calls. How the source made its calls: active means hit-call score of the fitted dose curve at least 0.9, where 1 is the maximum; inactive means score below 0.9.

Tests used:
[1] = target: Transcription factor E2F1 (Homo sapiens) (UniProt Q01094); experiment: ATG_E2F_CIS: Attagene CIS-FACTORIAL HepG2 Assay for human E2F Transcription Factor 1 (AID 2282935); settings: HepG2 Attagene cis-reporter, E2F reporter RNA transcripts; actives raise or lower the signal
Transcription factor E2F1 (Homo sapiens), sequence (Q01094 whole entry, looked up): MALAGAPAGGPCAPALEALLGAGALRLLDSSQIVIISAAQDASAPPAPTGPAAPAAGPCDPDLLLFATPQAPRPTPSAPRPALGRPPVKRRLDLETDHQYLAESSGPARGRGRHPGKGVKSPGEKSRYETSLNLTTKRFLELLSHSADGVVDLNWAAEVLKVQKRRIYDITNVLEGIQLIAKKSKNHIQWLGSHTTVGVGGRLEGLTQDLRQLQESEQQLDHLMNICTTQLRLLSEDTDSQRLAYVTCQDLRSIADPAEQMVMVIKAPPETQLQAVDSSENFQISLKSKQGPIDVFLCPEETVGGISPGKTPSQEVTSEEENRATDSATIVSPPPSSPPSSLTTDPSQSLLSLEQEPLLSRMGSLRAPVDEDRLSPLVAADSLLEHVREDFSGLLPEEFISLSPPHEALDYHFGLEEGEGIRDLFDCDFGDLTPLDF
Procedure, shortened: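 Liver-derived HepG2 cells expressing transfected promoter-driven reporter units received test chemical for 24 hours. Signal gains or losses were fitted bidirectionally against DMSO.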

[2] = ATG_E_Box_CIS: Attagene CIS-FACTORIAL HepG2 Assay for human Enhancer Box (E-box) (AID 2282936); settings: HepG2 E-box cis-reporter transcription, actives raise or lower the signal
Procedure, shortened: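 In this cell-based setup, HepG2 cells bearing transfected promoter-driven reporter units were exposed to chemicals for 24 h; reporter transcripts were amplified, 6-FAM-labelled, cut with HpaI and sized by capillary electrophoresis.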

[3] = ATG_M_61_CIS: Attagene CIS-FACTORIAL HepG2 Assay for M61 Transcription Factor (Internal Marker) (AID 2282937); settings: HepG2 Attagene CIS-FACTORIAL M61 internal marker reporter; actives raise or lower the signal
Procedure, shortened: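 This endpoint serves as an internal background control within a multiplexed HepG2 cis-reporter panel. Cells are exposed for 24 h; reporter mRNA is amplified, fluorescently labelled and sized by capillary electrophoresis, with DMSO as negative control.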

[4] = ATG_EGR_CIS: Attagene CIS-FACTORIAL HepG2 Assay for human Early Growth Response 1 (EGR1) (AID 2282938); settings: HepG2 Attagene CIS-FACTORIAL EGR reporter mRNA; actives raise or lower the signal
Procedure, shortened: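 HepG2, transient MRTU transfection (cis promoters), 24 h compound. RNA → RT (oligo-dT) → PCR → 6-FAM labelling → HpaI cut → CE fluorescence. Bidirectional fit, DMSO baseline.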

[5] = ATG_ERE_CIS: Attagene CIS-FACTORIAL HepG2 Assay for Estrogen Response Element (ERE) (AID 2282940); settings: HepG2 ERE cis-reporter, Attagene RNA transcript; actives raise or lower the signal
Procedure, shortened: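 After a 24 h chemical treatment, RNA from reporter-transfected HepG2 cells is reverse-transcribed, PCR-amplified and fluorescently labelled. Fragments separated by capillary electrophoresis give reporter signal; DMSO serves as negative control.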

[6] = ATG_Ets_CIS: Attagene CIS-FACTORIAL HepG2 Assay for human Erythroblast Transformation Specific (ETS) (AID 2282941); settings: HepG2 ETS cis-reporter transcription, actives raise or lower the signal
Procedure, shortened: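 Cis-regulated reporter mRNA induction in HepG2 (transient transfection), 24 h exposure, RT-PCR plus capillary electrophoresis detection; DMSO serves as negative control and baseline.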

[7] = target: Hepatocyte nuclear factor 3-beta (Homo sapiens) (UniProt Q9Y261); experiment: ATG_FoxA2_CIS: Attagene CIS-FACTORIAL HepG2 Assay for human Forkhead box A2 (FOXA2) (AID 2282942); settings: HepG2 cis-reporter transcription factor activity, 24 h; actives raise or lower the signal
Hepatocyte nuclear factor 3-beta (Homo sapiens), sequence (Q9Y261 whole entry, looked up): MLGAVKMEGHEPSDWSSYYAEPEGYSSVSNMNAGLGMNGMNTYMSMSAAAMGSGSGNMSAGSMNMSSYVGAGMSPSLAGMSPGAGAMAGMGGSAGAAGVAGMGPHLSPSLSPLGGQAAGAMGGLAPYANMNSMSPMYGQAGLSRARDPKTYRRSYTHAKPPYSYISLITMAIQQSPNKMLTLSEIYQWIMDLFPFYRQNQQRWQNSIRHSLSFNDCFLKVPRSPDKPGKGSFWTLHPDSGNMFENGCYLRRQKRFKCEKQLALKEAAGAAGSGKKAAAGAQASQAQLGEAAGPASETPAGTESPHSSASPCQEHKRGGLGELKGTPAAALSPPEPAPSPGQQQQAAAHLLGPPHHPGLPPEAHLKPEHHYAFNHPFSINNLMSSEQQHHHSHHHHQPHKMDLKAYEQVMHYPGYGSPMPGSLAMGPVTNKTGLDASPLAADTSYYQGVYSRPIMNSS
Procedure, shortened: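 Cells: HepG2, transient multiplex reporter transfection. Exposure 24 h. Detection: reporter-specific RT-PCR, fluorescent labelling, restriction digest, capillary electrophoresis. Analysis: bidirectional curve fit, DMSO as negative control.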

[8] = ATG_FoxO_CIS: Attagene CIS-FACTORIAL HepG2 Assay for human Forkhead box O (FoxO) (AID 2282943); settings: HepG2 Attagene cis-reporter, FoxO element, mRNA; actives raise or lower the signal
Procedure, shortened: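 Read-out: fluorescence of 6-FAM-labelled reporter cDNA fragments resolved by capillary electrophoresis. Transiently transfected HepG2 cells were dosed for 24 h; activity fitted in both directions relative to DMSO controls.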

[9] = ATG_GLI_CIS: Attagene CIS-FACTORIAL HepG2 Assay for human Zinc Finger Protein GLI1 (AID 2282945); settings: HepG2, Attagene cis-factorial reporter mRNA, GLI element; actives raise or lower the signal
Procedure, shortened: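 Transiently transfected HepG2 cells report endogenous transcription factor activity via cis-element-driven reporter units. After 24 h compound exposure, reporter mRNA was measured by RT-PCR with capillary electrophoresis; bidirectional fitting against DMSO baseline.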

[10] = target: Bile acid receptor (Homo sapiens) (UniProt Q96RI1); experiment: ATG_IR1_CIS: Attagene CIS-FACTORIAL HepG2 Assay for human Nuclear Receptor Subfamily 1 Group H Member 4 (NR1H4), IR1 submotif (AID 2282946); settings: IR1 reporter transcription, actives raise or lower the signal
Bile acid receptor (Homo sapiens), sequence (Q96RI1 whole entry, looked up): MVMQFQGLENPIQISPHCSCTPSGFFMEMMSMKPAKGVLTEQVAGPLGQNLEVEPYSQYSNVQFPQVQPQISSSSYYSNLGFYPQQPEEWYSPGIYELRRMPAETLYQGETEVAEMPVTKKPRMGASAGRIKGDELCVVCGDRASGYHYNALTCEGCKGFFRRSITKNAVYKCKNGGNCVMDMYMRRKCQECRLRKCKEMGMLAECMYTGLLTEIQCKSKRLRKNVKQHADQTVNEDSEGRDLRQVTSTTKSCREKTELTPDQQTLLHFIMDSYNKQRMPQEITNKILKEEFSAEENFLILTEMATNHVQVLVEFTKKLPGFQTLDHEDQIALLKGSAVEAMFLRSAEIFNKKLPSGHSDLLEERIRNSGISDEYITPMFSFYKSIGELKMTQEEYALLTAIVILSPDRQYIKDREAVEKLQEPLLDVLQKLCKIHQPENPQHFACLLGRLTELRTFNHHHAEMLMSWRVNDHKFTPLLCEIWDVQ
Procedure, shortened: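 Fluorescence of capillary-separated, HpaI-digested RT-PCR reporter products gave IR1-element mRNA induction in HepG2 cells 24 h after dosing. Endogenous transcription factors drove the cis-regulated reporters; activity was fitted bidirectionally against DMSO.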

[11] = ATG_GRE_CIS: Attagene CIS-FACTORIAL HepG2 Assay for human Glucocorticoid Response Elements (GRE) (AID 2282947); settings: HepG2 GRE cis-reporter, Attagene multiplex mRNA; actives raise or lower the signal
Procedure, shortened: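 Fluorescence intensity of reporter-specific cDNA fragments, separated by capillary electrophoresis, provides the signal. Constructs carry cis-regulating promoters in transiently transfected HepG2 liver cells; 24 h incubation; fitting is bidirectional against DMSO.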

[12] = ATG_ISRE_CIS: Attagene CIS-FACTORIAL HepG2 Assay for human Interferon Regulatory Factor 1 (IRF1) binding to an Interferon-Stimulated Response Element (ISRE) (AID 2282948); settings: HepG2 ISRE cis-reporter (Attagene), mRNA transcription readout; actives raise or lower the signal
Procedure, shortened: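 Multiplexed mRNA reporter readout in human liver HepG2 cells: cis-element-driven reporters transfected, compound added for 24 h, transcripts amplified, fluorescently labelled and sized by capillary electrophoresis; curve fitting bidirectional against DMSO.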

[13] = ATG_M_32_CIS: Attagene CIS-FACTORIAL HepG2 Assay for M32 Transcription Factor (Internal Marker) (AID 2282949); settings: HepG2 Attagene cis-factorial M32 reporter, mRNA; actives raise or lower the signal;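 further: background control marker of the multiplexed CIS panel rather than a real target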
Procedure, shortened: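 HepG2 human liver cells transiently transfected with cis-promoter-driven multiple reporter transcription units, dosed 24 h. Reporter mRNA quantified by RT-PCR, FAM-labelled primer extension, HpaI digest and capillary electrophoresis; bidirectional fit versus DMSO baseline.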

[14] = ATG_M_06_CIS: Attagene CIS-FACTORIAL HepG2 Assay for M06 Transcription Factor (Internal Marker) (AID 2282950); settings: HepG2 Attagene CIS-FACTORIAL M06 internal marker reporter; actives raise or lower the signal
Procedure, shortened: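 Measured 24 h post-dosing in transiently transfected HepG2 cells, this internal-marker endpoint reports reporter mRNA via RT-PCR with fluorescent primer extension and capillary electrophoresis. DMSO served as negative control and baseline for bidirectional fitting.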

[15] = target: Hypoxia-inducible factor 1-alpha (Homo sapiens) (UniProt Q16665); experiment: ATG_HIF1a_CIS: Attagene CIS-FACTORIAL HepG2 Assay for human Hypoxia Inducible Factor 1 (HIF1A) (AID 2282951); settings: HepG2 Attagene cis-factorial HIF1a reporter transcription; actives raise or lower the signal
Hypoxia-inducible factor 1-alpha (Homo sapiens), sequence (Q16665 whole entry, looked up): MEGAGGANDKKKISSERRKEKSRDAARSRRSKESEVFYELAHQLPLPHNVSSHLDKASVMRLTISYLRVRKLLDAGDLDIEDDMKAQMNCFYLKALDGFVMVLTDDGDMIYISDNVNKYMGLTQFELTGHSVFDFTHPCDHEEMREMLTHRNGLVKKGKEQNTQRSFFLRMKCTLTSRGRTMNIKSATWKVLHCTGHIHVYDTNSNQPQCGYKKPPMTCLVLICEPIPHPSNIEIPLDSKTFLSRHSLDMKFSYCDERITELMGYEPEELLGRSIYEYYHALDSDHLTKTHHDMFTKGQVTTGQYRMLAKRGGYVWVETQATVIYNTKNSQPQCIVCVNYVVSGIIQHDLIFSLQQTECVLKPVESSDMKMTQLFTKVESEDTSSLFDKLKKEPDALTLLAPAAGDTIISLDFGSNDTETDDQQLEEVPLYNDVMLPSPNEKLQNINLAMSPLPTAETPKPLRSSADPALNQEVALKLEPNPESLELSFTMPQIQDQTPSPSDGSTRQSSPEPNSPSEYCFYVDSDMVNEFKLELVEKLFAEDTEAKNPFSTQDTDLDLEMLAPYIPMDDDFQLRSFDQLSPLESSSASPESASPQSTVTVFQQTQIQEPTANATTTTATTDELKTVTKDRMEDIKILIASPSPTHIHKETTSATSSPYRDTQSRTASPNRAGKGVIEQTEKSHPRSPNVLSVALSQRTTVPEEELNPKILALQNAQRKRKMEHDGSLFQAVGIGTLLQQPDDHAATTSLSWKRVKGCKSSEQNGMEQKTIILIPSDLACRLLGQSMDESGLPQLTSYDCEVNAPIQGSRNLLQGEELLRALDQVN
Procedure, shortened: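 HepG2, transient cis-reporter library, 24 h dosing. RNA → RT (oligo dT) → PCR → 6-FAM primer extension → HpaI → CE. Bidirectional curve fit vs DMSO.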

[16] = target: Hepatocyte nuclear factor 6 (Homo sapiens) (UniProt Q9UBC0); experiment: ATG_HNF6_CIS: Attagene CIS-FACTORIAL HepG2 Assay for human Hepatocyte Nuclear Factor 6 (HNF6) (AID 2282952); settings: HepG2 Attagene cis-factorial HNF6 reporter transcription; actives raise or lower the signal
Hepatocyte nuclear factor 6 (Homo sapiens), sequence (Q9UBC0 whole entry, looked up): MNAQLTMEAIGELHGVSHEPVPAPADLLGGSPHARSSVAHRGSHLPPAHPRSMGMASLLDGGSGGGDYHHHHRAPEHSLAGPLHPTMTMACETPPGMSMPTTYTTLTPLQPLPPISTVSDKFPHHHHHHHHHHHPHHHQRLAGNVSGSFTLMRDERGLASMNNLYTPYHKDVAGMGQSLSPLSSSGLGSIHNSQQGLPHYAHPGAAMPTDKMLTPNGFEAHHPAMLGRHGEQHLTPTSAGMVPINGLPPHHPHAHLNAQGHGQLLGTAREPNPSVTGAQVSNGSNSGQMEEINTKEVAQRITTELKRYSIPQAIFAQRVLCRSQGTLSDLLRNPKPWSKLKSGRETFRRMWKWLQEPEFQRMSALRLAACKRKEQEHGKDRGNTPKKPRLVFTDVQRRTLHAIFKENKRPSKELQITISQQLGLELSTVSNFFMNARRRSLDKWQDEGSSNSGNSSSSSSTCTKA
Procedure, shortened: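 Endogenous factor activity read in transiently transfected HepG2 via promoter-regulated reporter transcripts. RNA harvested 24 h post-dosing, reverse-transcribed, PCR-amplified, FAM-labelled, HpaI-digested and resolved by capillary electrophoresis; fitted in both directions against DMSO.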

[17] = target: Heat shock factor protein 1 (Homo sapiens) (UniProt Q00613); experiment: ATG_HSE_CIS: Attagene CIS-FACTORIAL HepG2 Assay for human Heat Shock Transcription Factor 1 (HSE) (AID 2282953); settings: HepG2 HSE cis-reporter, Attagene RNA transcription; actives raise or lower the signal
Heat shock factor protein 1 (Homo sapiens), sequence (Q00613 whole entry, looked up): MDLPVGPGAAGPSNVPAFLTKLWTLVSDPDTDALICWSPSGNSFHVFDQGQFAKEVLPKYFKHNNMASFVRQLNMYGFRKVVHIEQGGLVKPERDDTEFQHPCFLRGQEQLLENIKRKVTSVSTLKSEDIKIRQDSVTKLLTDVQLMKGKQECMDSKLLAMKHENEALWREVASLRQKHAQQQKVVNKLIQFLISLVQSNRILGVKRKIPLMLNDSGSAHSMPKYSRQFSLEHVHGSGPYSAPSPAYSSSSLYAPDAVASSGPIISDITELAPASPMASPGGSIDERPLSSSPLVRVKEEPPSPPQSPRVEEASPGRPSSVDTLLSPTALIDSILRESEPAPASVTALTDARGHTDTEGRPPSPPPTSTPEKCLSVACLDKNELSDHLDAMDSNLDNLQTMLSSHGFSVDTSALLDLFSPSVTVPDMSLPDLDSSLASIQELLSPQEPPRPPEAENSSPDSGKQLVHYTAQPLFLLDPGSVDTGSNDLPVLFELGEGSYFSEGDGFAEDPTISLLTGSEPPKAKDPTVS
Procedure, shortened: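 Reporter mRNA induction in HepG2 is measured 24 h after dosing, using transiently transfected multiplexed cis-regulated reporter units. Signal comes from capillary electrophoresis of labelled RT-PCR products, with DMSO as negative control.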

[18] = ATG_MRE_CIS: Attagene CIS-FACTORIAL HepG2 Assay for human Metal Responsive Element (MRE) (AID 2282954); settings: HepG2 MRE cis-reporter transcription, Attagene multiplex; actives raise or lower the signal
Procedure, shortened: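 Measured here is mRNA induction from an MRE cis-element reporter in HepG2 after 24 h, quantified by fluorescence of labelled RT-PCR products on capillary electrophoresis; gain- and loss-of-signal fits use DMSO as baseline.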

Measured: AC50

ClC(Cl)=C(c1ccc(Cl)cc1)c1ccccc1Cl
active: [2] 63.6 µM | [5] 4.18 µM | [6] 174 µM | [8] 160 µM | [10] 43.7 µM | [11] 124 µM | [17] 41.7 µM | [18] 100 µM
inactive: all other assays above

CCCN(CCC)c1c([N+](=O)[O-])cc(C(C)C)cc1[N+](=O)[O-]
not listed: [10] | [11]
inactive: all other assays above

N#Cc1ccc(O)cc1
inactive: all assays above

Nc1ccc2ccccc2c1
not listed: [10] | [11]
inactive: all other assays above
